Pf Dd2 inh = blocks growth of Plasmodium falciparum Dd2 parasites. P. falciparum Dd2 growth, SYBR Green, 72 h; active compounds read low. activity change, % at 10 µM. actives 2.3% (n = 94,000). AID 1159554; in the data active = activity change below about -80%; inconclusive = no clear call, values can overlap the other calls
Tcruzi prolif = inhibitors of T. cruzi proliferation. inhibition, % at 8.34 µM. actives 5.9% (n = 77,000). T. cruzi beta-gal in NIH3T3, GalScreen luminescence, 90 h. AID 624255;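 active = mean inhibition above about 93%, with at least 55% of replicates each passing it, limit read from the data, passing the limit was not always enough; inconclusive = only one of those two conditions holds; inactive = neither condition holds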
C diff growth = C. difficile growth inhibition; actives 0.25% (n = 86,000); Clostridium difficile clinical isolate growth, OD600, 24 h; active compounds read low; growth activity, negative = inhibition, % at 16 µg/mL (by protocol); AID 1259249;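 active = mean growth activity at or below -80% and every replicate also at or below -80%; inconclusive = mean at or below -80% but some replicate above -80%; inactive = mean growth activity above -80%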
Hits are given with their value; – = inactive; ? = inconclusive; · = no result shown. Only some compounds are listed: those with a hit (about 6.8% of all), similar ones and a draw of the others.

SMILES	Pf Dd2 inh	Tcruzi prolif	C diff growth
C[C@@H]1CN([C@H](C)CO)C(=O)c2cc(NC(=O)c3ccccc3)ccc2O[C@@H](C)CCCCO[C@@H]1CN(C)C(=O)C1CCCCC1	-84	–	–
CO[C@H]1CN(C)C(=O)c2ccc(NC(=O)CC(F)(F)F)cc2OC[C@@H](C)N(CC2CC2)C[C@H]1C	-86	·	–
C[C@@H]1CN([C@@H](C)CO)C(=O)c2cc(-c3ccncc3)cnc2O[C@@H]1CN(C)S(=O)(=O)c1ccccc1	–	–	–
CC(C)C#Cc1ccc([C@H]2[C@@H](CO)N3C(=O)CN(C(=O)Cc4ccccc4)C[C@@H]23)cc1	–	·	–
C[C@H](CO)N1C[C@H](C)[C@@H](CN(C)Cc2ccc(Oc3ccccc3)cc2)Oc2c(NC(=O)CCCCCC(=O)Nc3ccccc3N)cccc2C1=O	-90.2	·	–
COCC(=O)N1CCC2(CC1)CN(Cc1ccccn1)[C@H](CO)c1[nH]c3cc(OC)ccc3c12	–	·	–
CCCC#Cc1ccc([C@@H]2[C@H]3CN(S(=O)(=O)CC)CCCCN3[C@H]2CO)cc1	–	–	–
COc1ccc(CN(C)C[C@@H]2OCCCC[C@H](C)Oc3ccc(NC(=O)CCCN(C)C)cc3C(=O)N([C@@H](C)CO)C[C@H]2C)cc1	–	·	–
COCC#Cc1ccc2c(c1)O[C@@H](CN(C)Cc1ccc3c(c1)OCO3)[C@@H](C)CN([C@H](C)CO)S2(=O)=O	–	·	–
COc1ccc2c3c(n(C)c2c1)[C@@H](CO)N(Cc1cc(F)ccc1F)CC31CCN(C(=O)C2CC2)CC1	-81.1	·	–
COc1ccc2c3c(n(C)c2c1)[C@H](CO)NCC31CCN(S(=O)(=O)c2cccc(F)c2)CC1	-86	·	–
C[C@H](CO)N1C[C@H](C)[C@H](CN(C)Cc2ccc(Oc3ccccc3)cc2)Oc2ccc(NC(=O)Nc3ccc(C(F)(F)F)cc3)cc2C1=O	-88.3	–	·
C[C@@H]1CN([C@H](C)CO)C(=O)c2cc(NC(=O)NC3CCCCC3)ccc2O[C@@H](C)CCCCO[C@@H]1CN(C)C(=O)Nc1ccccc1	-81	–	·
C[C@@H]1CN([C@H](C)CO)C(=O)Cc2cc(NC(=O)C3CCCCC3)ccc2O[C@@H]1CN(C)Cc1ccc(-c2ccccc2)cc1	–	–	–
O=C(c1cccnc1)N1C[C@@H]2[C@H](c3ccccc31)[C@H](CO)N2CC1CCCCC1	–	–	–
N#C[C@H]1[C@@H](c2ccc(C#CC3CCCC3)cc2)[C@@H](CO)N1S(=O)(=O)c1ccccc1	-83	–	–
O=C(CC1CC1)N1CC2(C1)[C@H](c1ccccc1)[C@@H](CO)N2Cc1ccc(F)cc1	–	·	–
C[C@H](CO)N1C[C@H](C)[C@H](CN(C)C(=O)Nc2ccc(F)cc2)OCCCC[C@H](C)Oc2ccc(NC(=O)Nc3cccc4ccccc34)cc2C1=O	–	–	–
COCC#Cc1ccc(CC[C@H]2O[C@H]3CC[C@H](CO)O[C@H]3C[C@H]2n2cc(C3CC3)nn2)cc1	–	·	–
C[C@H]1CN([C@@H](C)CO)C(=O)c2cccc(NC(=O)CCCCCC(=O)Nc3ccccc3N)c2O[C@H]1CN(C)Cc1ccc(Oc2ccccc2)cc1	-89.5	·	–
C[C@@H]1CN([C@@H](C)CO)C(=O)Cc2cc(NC(=O)Nc3ccc(F)cc3)ccc2O[C@H]1CN(C)CC1CCCCC1	-88.7	–	–
COc1ccc(NC(=O)N[C@@H]2CC[C@H](CCNS(=O)(=O)c3cccc(Cl)c3)O[C@@H]2CO)cc1	–	–	–
OC[C@@H]1[C@@H](c2ccc(-c3ccccc3)cc2)[C@H]2CN(Cc3cncnc3)CCCCN12	–	–	–
CC(C)C#Cc1ccc([C@@H]2[C@@H](CO)N3CCCCN(C(=O)NC(C)C)C[C@@H]23)cc1	–	–	–
CC(C)NC(=O)N1CC2(C1)[C@@H](c1ccccc1)[C@@H](CO)N2C(=O)C1CC1	–	·	–
SMILES	Pf Dd2 inh	Tcruzi prolif	C diff growth
Cc1ccccc1S(=O)(=O)N(C)C[C@@H]1OCc2ccccc2-c2c(n(C)c3ccccc23)C(=O)N([C@@H](C)CO)C[C@@H]1C	-89	–	·
COc1ccc(CN(C)C[C@H]2Oc3c(NC(=O)CCCCCC(=O)Nc4ccccc4N)cccc3C(=O)N([C@H](C)CO)C[C@@H]2C)cc1	-84.9	·	–
Cc1noc(C)c1NC(=O)N(C)C[C@H]1Oc2ncc(/C=C/c3ccccc3)cc2C(=O)N([C@@H](C)CO)C[C@@H]1C	–	·	–
COc1ccc(CN(C)C[C@H]2Oc3ccc(NS(=O)(=O)c4ccc(Cl)cc4)cc3CC(=O)N([C@H](C)CO)C[C@H]2C)cc1	–	–	–
COc1ccccc1C#Cc1ccc([C@@H]2[C@@H](C#N)N(C(=O)C3CCCCC3)[C@H]2CO)cc1	-90.6	–	–
C[C@@H]1CN([C@@H](C)CO)C(=O)c2cccc(NC(=O)Nc3ccc(C(F)(F)F)cc3)c2O[C@@H]1CN(C)S(=O)(=O)c1ccc(Cl)cc1	–	107	·
C[C@@H]1CCCCO[C@@H](CN(C)C(=O)Nc2cccc3ccccc23)[C@H](C)CN([C@H](C)CO)C(=O)c2cc(NC(=O)Nc3ccc(C(F)(F)F)cc3)ccc2O1	–	109.4	–
C[C@@H]1CN([C@H](C)CO)C(=O)c2cc(NS(=O)(=O)c3ccccc3)ccc2O[C@@H](C)CCCCO[C@@H]1CN(C)C(=O)NC1CCCCC1	–	–	–
COc1cccc(CNC(=O)C[C@H]2C=C[C@H](NC(=O)C3CCOCC3)[C@@H](CO)O2)c1	–	–	–
O=C(C[C@H]1CC[C@H](NC(=O)Nc2ccc(C(F)(F)F)cc2)[C@@H](CO)O1)NCc1ccccn1	–	–	–
C[C@@H]1CN([C@H](C)CO)C(=O)c2cccc(NC(=O)c3ccncc3)c2O[C@H]1CN(C)CC1CC1	–	–	–
Cc1ccc(-c2ccc([C@H]3[C@H]4CN(S(=O)(=O)c5cccc(C)c5)CCCCN4[C@H]3CO)cc2)cc1	–	–	–
C[C@@H]1CN([C@H](C)CO)C(=O)c2cc(NC(=O)Nc3ccc(C(F)(F)F)cc3)ccc2O[C@H]1CN(C)C(=O)Nc1cccc2ccccc12	-94.9	–	–
C[C@H](CO)N1C[C@H](C)[C@@H](CN(C)C(=O)Nc2cccc(C(F)(F)F)c2)OCc2ccccc2-c2ccccc2C1=O	–	–	–
C[C@H]1CN([C@@H](C)CO)C(=O)Cc2cc(NS(=O)(=O)c3ccc(Cl)cc3)ccc2O[C@H]1CN(C)C(=O)Nc1ccc2c(c1)OCO2	–	–	·
COc1cccc(S(=O)(=O)N(C)C[C@H]2Oc3cc(C#CCN(C)C)ccc3S(=O)(=O)N([C@@H](C)CO)C[C@H]2C)c1	–	–	–
C[C@H]1CCCCO[C@H](CN(C)C(=O)Nc2cccc3ccccc23)[C@@H](C)CN([C@@H](C)CO)C(=O)c2cc(NC(=O)C3CCCCC3)ccc2O1	-86	–	–
C[C@@H]1CN([C@H](C)CO)C(=O)Cc2cc(NC(=O)CCC(F)(F)F)ccc2O[C@@H]1CN(C)C(=O)Nc1cccc2ccccc12	–	–	–
C[C@@H]1CN([C@@H](C)CO)C(=O)c2c(c3ccccc3n2C)-c2ccccc2CO[C@@H]1CN(C)C(=O)Nc1cccc(F)c1	–	–	·
C/C=C/c1cnc2c(c1)C(=O)N([C@@H](C)CO)C[C@H](C)[C@H](CN(C)Cc1ccc3c(c1)OCO3)O2	–	·	–
C[C@H](CO)N1C[C@H](C)[C@H](CN(C)C(=O)Nc2ccc3c(c2)OCO3)Oc2ccc(NC(=O)C3CCCCC3)cc2CC1=O	–	–	–
C[C@H]1CN([C@@H](C)CO)C(=O)c2cc(NC(=O)Cc3cn(C)c4ccccc34)ccc2O[C@@H]1CN(C)CC1CC1	-83	·	–
C[C@H]1CN([C@@H](C)CO)S(=O)(=O)c2ccc(Br)cc2O[C@@H]1CN(C)S(=O)(=O)c1ccc(F)cc1	–	–	·

Bioassay records: PubChem BioAssay, Broad Institute
